Laboratory results as given in the supplement of paper PMC10849652.
The full data set covers some 8,800 targets. This sample favours those with a hit. About 0.5% of all pairs of compound and target were hits. A number with no mark means an inactive call.

Legend:
Experiment in all cases: log2 fold change, soluble protein after heating vs DMSO (PISA); higher = thermal stabilisation; K562 lysate, 10 uM; active = over 0.2 and 3.5 SD of the protein, either way, in both replicates (recomputed)
erlotinib = compound: C#Cc1cccc(Nc2ncnc3cc(OCCOC)c(OCCOC)cc23)c1 [erlotinib]
Summary of the method: (§1)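 Dounce homogenisation of K562 pellets in PBS pH 7.4 with 1 mM MgCl2 produced a crude extract, used at 1 mg/mL protein. Exposure to 10 μM compound lasted 30 min, and aliquots were then heated for 3 min across 48°C-58°C, pooled and brought to 0.5% NP-40 at 4°C. The supernatant after 21,000xg for 90 min was quantified by TMTpro 16plex LC-MS/MS with channel sums equalised. Duplicate values are given as log-two fold change in thermal stability relative to solvent controls.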

[1] = compound: C/C(=N\NC(=O)C1=CC(=CC=C1)S(=O)(=O)N2CCOCC2)/C3=C(C=CC(=C3)Cl)O
Summary of the method: as §1

[2] = compound: C1=CC(=CC=C1C2=NC3=C(N2)C=C(C=C3)C(=O)N)OC4=CC=C(C=C4)Cl
Summary of the method: as §1

[3] = compound: C1=CC2=C(C=CC(=C2)/C=C\3/C(=O)NC(=NCC4=CC=CS4)S3)N=C1
Summary of the method: as §1

[4] = compound: C1=CC=C(C=C1)C2=NC(=C(N2)C3=CC=NC=C3)C4=CC(=C(C=C4)Cl)O
Summary of the method: as §1

[5] = compound: C1=CC=C2C(=C1)C3=NNC4=CC=CC(=C43)C2=O
Summary of the method: as §1

[6] = compound: C1CCN(C1)C(=O)NC2=CC=CC(=C2)NC3=NC=C(C(=N3)NCCC4=CN=CN4)Br
Summary of the method: as §1

[7] = compound: C1CN(CCC1(CC2=CC=C(C=C2)Cl)N)C3=NC=NC4=C3C=CN4
Summary of the method: as §1

IRAK-1-4 Inhibitor I = compound: C1COCCN1CCN2C3=CC=CC=C3N=C2NC(=O)C4=CC(=CC=C4)[N+](=O)[O-] [IRAK-1-4 Inhibitor I]
Summary of the method: as §1

ralimetinib = compound: CC(C)(C)Cn1c(N)nc2ccc(-c3[nH]c(C(C)(C)C)nc3-c3ccc(F)cc3)nc21 [ralimetinib]
Summary of the method: as §1

[8] = compound: CC(C)(O)CC(=O)NCCn1ccc2ncnc(Nc3ccc(Oc4cccc(C(F)(F)F)c4)c(Cl)c3)c21
Summary of the method: as §1

[9] = compound: CC(C)C1=C2N=C(C=C(N2N=C1)NCC3=CC=CC=C3)NCCCCCCN
Summary of the method: as §1

[10] = compound: CC1=C(C(CC(=O)N1)C2=CC=C(C=C2)C(F)(F)F)C(=O)NC3=C(C=C4C(=C3)C=NN4)F
Summary of the method: as §1

[11] = compound: CC1=C(C2=C(C=C1)C(=O)C3=CC=CC=C3N2CCCN)C
Summary of the method: as §1

[12] = compound: CC1=C(C=C(C=C1)NC(=O)C2=CC(=CC=C2)C(C)(C)C#N)NC3=CC4=C(C=C3)N=CN(C4=O)C
Summary of the method: as §1

[13] = compound: CC1=C(C=C(C=C1)NC(=O)C2=CC(=CC=C2)N(C)C)NC(=O)C3=CC=C(C=C3)O
Summary of the method: as §1

[14] = compound: C1=CC2=NC=CN=C2C=C1/C=C/3\C(=O)NC(=O)S3
Summary of the method: as §1

ibrutinib = compound: C=CC(=O)N1CCC[C@@H](n2nc(-c3ccc(Oc4ccccc4)cc3)c3c(N)ncnc32)C1 [ibrutinib]
Summary of the method: as §1

[15] = compound: CC(=O)c1cnc2ccc(-c3cc(Cl)c(O)c(Cl)c3)nc2c1N[C@H]1CC[C@H](CN(C)C)CC1
Summary of the method: as §1

[16] = compound: CC1=CC=C(C=C1)SC2=C3C=C(SC3=CN=C2)C(=O)N
Summary of the method: as §1

UniProt P03928, sequence (P03928 whole entry, looked up): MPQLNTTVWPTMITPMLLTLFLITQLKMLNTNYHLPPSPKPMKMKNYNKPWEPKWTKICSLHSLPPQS
UniProt Q9UBD5, sequence (Q9UBD5 whole entry, looked up): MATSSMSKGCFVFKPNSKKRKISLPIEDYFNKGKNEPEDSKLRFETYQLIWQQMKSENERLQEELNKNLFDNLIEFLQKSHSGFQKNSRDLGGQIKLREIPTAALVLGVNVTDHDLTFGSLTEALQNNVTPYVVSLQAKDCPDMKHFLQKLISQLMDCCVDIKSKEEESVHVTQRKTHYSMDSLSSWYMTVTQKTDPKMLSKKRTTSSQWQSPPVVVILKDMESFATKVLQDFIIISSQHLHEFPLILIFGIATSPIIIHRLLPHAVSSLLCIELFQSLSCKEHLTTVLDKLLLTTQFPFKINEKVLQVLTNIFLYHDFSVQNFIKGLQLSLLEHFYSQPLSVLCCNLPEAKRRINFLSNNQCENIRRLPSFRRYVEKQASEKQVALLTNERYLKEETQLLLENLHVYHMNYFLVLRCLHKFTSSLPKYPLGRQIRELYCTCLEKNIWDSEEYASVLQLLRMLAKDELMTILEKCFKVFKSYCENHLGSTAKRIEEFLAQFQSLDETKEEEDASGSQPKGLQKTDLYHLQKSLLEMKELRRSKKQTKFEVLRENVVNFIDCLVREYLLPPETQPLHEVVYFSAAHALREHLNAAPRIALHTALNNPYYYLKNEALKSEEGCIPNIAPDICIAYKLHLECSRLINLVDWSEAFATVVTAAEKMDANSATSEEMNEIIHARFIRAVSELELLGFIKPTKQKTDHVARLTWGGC
UniProt Q6N069, sequence (Q6N069 whole entry, looked up): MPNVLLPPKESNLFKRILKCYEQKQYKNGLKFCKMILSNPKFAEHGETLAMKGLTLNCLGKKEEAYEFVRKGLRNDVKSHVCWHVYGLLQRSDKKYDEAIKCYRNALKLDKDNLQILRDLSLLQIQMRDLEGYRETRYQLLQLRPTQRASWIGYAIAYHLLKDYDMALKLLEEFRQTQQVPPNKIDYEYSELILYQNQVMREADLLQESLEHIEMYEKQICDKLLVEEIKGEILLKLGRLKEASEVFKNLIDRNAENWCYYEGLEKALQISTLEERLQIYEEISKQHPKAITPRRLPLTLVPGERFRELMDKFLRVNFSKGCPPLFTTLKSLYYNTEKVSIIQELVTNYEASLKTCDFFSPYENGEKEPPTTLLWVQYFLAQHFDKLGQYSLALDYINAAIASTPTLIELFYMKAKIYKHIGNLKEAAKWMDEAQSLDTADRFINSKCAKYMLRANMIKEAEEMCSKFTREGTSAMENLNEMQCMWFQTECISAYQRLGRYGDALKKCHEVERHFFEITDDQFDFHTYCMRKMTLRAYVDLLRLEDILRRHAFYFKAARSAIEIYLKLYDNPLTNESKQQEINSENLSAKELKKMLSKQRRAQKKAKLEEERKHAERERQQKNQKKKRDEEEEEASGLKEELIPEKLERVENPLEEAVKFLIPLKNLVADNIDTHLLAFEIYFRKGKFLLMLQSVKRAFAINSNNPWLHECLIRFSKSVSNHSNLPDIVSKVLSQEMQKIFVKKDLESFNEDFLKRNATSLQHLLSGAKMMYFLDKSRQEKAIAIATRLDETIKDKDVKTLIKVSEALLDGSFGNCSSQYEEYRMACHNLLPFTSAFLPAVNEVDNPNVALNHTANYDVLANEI
UniProt P10244, sequence (P10244 whole entry, looked up): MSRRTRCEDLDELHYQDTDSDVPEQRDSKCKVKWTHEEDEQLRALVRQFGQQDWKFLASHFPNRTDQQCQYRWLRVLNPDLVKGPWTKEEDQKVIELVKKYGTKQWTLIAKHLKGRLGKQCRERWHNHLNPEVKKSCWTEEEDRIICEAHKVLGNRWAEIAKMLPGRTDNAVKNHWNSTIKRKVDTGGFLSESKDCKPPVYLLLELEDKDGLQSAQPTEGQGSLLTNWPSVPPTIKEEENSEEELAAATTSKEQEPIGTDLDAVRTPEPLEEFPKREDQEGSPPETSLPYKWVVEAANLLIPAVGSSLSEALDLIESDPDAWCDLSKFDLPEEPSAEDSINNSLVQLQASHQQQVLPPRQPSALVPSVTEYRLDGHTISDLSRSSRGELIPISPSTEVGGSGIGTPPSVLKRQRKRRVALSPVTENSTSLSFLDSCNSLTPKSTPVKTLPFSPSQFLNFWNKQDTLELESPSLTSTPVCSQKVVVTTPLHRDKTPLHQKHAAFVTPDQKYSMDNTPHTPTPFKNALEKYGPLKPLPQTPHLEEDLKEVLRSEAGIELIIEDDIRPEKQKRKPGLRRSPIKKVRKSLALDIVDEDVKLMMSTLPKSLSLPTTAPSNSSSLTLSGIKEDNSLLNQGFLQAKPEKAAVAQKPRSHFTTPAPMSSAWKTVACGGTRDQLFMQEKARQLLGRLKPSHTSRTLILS
UniProt P47900, sequence (P47900 whole entry, looked up): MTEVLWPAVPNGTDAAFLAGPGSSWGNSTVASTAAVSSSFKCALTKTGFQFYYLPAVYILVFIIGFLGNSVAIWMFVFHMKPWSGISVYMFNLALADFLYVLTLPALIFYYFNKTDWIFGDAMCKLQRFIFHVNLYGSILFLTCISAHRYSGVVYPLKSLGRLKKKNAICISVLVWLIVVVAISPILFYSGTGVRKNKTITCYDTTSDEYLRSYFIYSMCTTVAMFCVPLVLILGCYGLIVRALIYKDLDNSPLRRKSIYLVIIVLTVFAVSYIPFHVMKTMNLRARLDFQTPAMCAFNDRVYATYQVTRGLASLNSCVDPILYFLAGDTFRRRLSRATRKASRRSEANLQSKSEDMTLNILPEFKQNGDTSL
UniProt Q5TEU4, sequence (Q5TEU4 whole entry, looked up): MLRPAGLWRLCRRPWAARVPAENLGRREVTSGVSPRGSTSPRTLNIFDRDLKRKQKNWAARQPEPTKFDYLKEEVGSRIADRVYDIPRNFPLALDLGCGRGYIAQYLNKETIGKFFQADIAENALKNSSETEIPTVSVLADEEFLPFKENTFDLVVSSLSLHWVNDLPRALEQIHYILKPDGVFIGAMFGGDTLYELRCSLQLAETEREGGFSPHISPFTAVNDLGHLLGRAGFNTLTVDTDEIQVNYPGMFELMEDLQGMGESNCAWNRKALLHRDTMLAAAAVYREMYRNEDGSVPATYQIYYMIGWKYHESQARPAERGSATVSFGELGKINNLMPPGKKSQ
UniProt P49757, sequence (P49757 whole entry, looked up): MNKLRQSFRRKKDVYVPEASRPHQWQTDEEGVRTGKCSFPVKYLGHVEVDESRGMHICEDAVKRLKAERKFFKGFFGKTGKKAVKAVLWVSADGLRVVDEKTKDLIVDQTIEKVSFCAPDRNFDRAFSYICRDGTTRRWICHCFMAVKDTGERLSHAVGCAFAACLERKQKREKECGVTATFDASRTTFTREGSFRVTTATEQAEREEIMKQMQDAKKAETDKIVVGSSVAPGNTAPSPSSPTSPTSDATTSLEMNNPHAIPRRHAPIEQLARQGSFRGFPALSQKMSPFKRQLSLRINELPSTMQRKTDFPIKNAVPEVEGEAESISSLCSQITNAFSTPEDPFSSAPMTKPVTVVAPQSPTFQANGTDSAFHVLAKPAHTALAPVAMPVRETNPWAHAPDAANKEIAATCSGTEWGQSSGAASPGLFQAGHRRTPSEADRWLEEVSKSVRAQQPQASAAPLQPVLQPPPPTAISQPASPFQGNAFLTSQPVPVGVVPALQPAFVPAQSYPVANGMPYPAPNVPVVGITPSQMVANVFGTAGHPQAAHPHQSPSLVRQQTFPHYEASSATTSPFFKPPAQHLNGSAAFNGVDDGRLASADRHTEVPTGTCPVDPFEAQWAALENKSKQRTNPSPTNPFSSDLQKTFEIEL
UniProt P48552, sequence (P48552 whole entry, looked up): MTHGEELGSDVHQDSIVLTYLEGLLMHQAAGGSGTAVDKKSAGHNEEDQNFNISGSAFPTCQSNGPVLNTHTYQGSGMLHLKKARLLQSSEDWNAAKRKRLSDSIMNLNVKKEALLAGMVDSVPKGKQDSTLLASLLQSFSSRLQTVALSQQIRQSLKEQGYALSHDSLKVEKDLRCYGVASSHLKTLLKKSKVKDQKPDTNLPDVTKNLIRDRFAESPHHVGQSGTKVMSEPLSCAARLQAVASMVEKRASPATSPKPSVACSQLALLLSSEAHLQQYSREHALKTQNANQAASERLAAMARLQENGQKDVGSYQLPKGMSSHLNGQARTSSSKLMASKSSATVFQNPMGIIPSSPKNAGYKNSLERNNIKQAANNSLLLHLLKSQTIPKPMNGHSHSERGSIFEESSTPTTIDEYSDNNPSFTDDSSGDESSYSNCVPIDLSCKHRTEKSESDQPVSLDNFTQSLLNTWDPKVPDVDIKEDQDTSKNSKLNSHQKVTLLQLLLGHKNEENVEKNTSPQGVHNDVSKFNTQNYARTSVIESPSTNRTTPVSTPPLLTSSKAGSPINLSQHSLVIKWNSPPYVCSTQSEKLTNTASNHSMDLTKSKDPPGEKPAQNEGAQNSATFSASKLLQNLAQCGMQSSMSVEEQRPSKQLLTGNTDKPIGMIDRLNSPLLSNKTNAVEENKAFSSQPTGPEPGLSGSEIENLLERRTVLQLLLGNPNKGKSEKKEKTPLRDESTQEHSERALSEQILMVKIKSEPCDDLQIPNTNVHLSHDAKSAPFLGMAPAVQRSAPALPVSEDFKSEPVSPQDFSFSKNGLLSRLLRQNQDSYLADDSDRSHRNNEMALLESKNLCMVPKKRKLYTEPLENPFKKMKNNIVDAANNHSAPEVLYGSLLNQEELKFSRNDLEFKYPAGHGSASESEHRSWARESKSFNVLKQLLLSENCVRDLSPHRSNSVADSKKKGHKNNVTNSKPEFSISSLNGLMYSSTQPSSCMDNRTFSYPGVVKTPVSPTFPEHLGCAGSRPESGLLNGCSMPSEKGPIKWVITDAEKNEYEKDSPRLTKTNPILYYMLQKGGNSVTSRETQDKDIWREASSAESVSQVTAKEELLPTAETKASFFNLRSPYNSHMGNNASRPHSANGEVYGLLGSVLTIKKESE

Target	log2 fold change (erlotinib)	log2 fold change [1]	log2 fold change [2]	log2 fold change [3]	log2 fold change [4]	log2 fold change [5]	log2 fold change [6]	log2 fold change [7]	log2 fold change (IRAK-1-4 Inhibitor I)	log2 fold change (ralimetinib)	log2 fold change [8]	log2 fold change [9]	log2 fold change [10]	log2 fold change [11]	log2 fold change [12]	log2 fold change [13]	log2 fold change [14]	log2 fold change (ibrutinib)	log2 fold change [15]	log2 fold change [16]
PAPOLG (UniProt Q9BWT3)	0	-0.068	-0.092	0.035	0.055	0.041	-0.086	0.104	0.136	0.01	-0.071	-0.19	-0.089	0.012	-0.028	-0.092				
MUC5AC (UniProt P98088)					0.015				-0.074	-0.067	0.06		1.44			0.041				
NFAT5 isoform 4 (UniProt O94916)															0.088		0.161	-0.016		
MT-ATP8 (UniProt P03928)	0.069	0.006	-0.006	-0.041	-0.103	-0.062	0.116	0.068	0.033	0.005	-0.109	-0.087	-0.082		0.153	0.047	0.103	-0.035	-0.052	0.104
NDUFAF5 (UniProt Q5TEU4)	-0.001	0.027	0.016	0.021	0.009	0.11	0.193	-0.056	0.07	-0.011	-0.008	-0.029		0.043	0.076	-0.026	-0.022	-0.007	0.021	-0.048
ORC3 (UniProt Q9UBD5)													-0.007						0.161	0.03
NR2F2 (UniProt P24468)	-0.007		0		0.076				0.048	-0.006	-0.069	-0.067	0.097	0.032	-0.031	0.065	-0.192	0.007	-0.09	-0.042
P2RY1 (UniProt P47900)	-0.014		-0.07		0.023		-0.024	0.094	0.07	-0.045	-0.107	-0.322		0.064		-0.009	0.148	-0.026	0.102	0.058
NUMB isoform 2 (UniProt P49757)					0.304				0.021	0.059	0.12		0.154	-0.245		-0.062				
NTMT1 (UniProt S4R338)																			-0.182	0.058
NSA2 (UniProt O95478)	-0.015	-0.15	0.009	-0.102	-0.002	-0.016	0.157	0.109	-0.006	0.012	0.082	0.01	-0.043	0.223		-0.155	-0.05	0.154	0.068	-0.027
NUDT6 (UniProt P53370)	-0.01	0.113	-0.02	-0.518 (active)	-0.008	0.111	-0.06	0.06	0.032	0.065	-0.033	0.054		0.169	0.011	-0.042				
NRIP1 (UniProt P48552)	0.031		0		0.024				0.114	-0.05	-0.165	-0.007	0.093	-0.217	0.175	-0.005	-0.033	-0.018	-0.055	-0.102
OSBPL1A (UniProt Q9BXW6)	0.235		0.205									0.116	0.152	-0.069	0.012		0.038	0.019	-0.002	-0.028
MYLK (UniProt Q15746)		-0.067		0.027		0.345	0.106	-0.262					0.061		0.228		0.025	0.099	0.226	0.004
MYO10 (UniProt Q9HD67)	-0.044	-0.13	0.19	0.017	0.014	-0.16			0.102	-0.136	-0.385	0.035	-0.078		-0.001	0.042	-0.062	-0.059		
MXRA7 (UniProt P84157)	-0.001	0.062	0.118	0.17	-0.062	-0.135	0.02	0	-0.043	0.108	0.027	-0.057	-0.074	0.024	0.021	0.045			-0.234	-0.023
NPLOC4 (UniProt I3L3I1)							-0.128	0.046						-0.169	0.447		-0.029	-0.022		
NUB1 isoform 2 (UniProt Q9Y5A7)															0.075					
MYBL2 (UniProt P10244)	0.02	0.014	-0.011	0.035	0.005	0.078	-0.013	-0.036	0.009	0	0.02	-0.008		0.057	0.048	-0.013				
NAA16 (UniProt Q6N069)		-0.036		-0.022	-0.127	-0.206	0.136	-0.038	0.017	-0.179	0.085		0.092	0.105		0.147	0.027	-0.047	0.097	0.062
NUDT5 (UniProt C9JYY9)	0.098		-0.157				-0.069	0.034				-0.111	-0.05							
